# About 2,900 (47%) of roughly 6,200 compounds were called active. So high a share suggests a set chosen from earlier hits. Some of the results follow. A number with no mark means an inactive call. Rule as the data show it: active = inhibition above about 50%; inactive = the rest.
# Assay: Mycobacterium tuberculosis growth inhibition, primary screen (AID 1259343)
# Conditions: inhibition: at 10 µM, active compounds read high; outcome: 10 uM
row,SMILES,inhibition
1,N#CC(=Cc1ccsc1)c1nc2ccccc2s1,11.6%
2,Cc1ccc(C2CC2C(=O)NC(C)c2nc(C3CCCC3)no2)s1 (centres undefined),29.8%
3,CC1CCc2[nH]c3c(C(=O)NCC4CN(C)CCO4)cccc3c2C1 (centres undefined),39.4%
4,CC(C)CNC(=O)C(=O)NCCCc1ccc(N(C)C)cc1,33%
5,O=C(CCl)NC(=O)NCc1cccs1,-19.2%
6,O=C(NCC1COc2ccccc2O1)N1CCN(c2ccc(F)cc2)CC1 (centres undefined),26.7%
7,Cc1ccn2c(=O)nc(SCc3ccc(Cl)cc3)nc2c1,77.5% (active)
8,CCn1ncc(CN2CCCC(C(=O)Nc3cccc(-c4cc5ccccc5[nH]4)c3)C2)c1C (centres undefined),24.9%
9,O=C(c1ccc(Cl)s1)N1CCCC(Nc2ccc3c(c2)OCO3)C1 (centres undefined),44.6%
10,CCOC(=O)C(CC)Sc1ncnc2c1nnn2-c1ccc(F)cc1 (centres undefined),36.5%
11,CCC(C)C(=O)Nc1ccc(Cl)c2cccnc12 (centres undefined),-29.8%
12,O=C(CCl)Nc1ncc(Cc2ccccc2Cl)s1,92.7% (active)
13,COc1cccc(-n2cc(CN(C)Cc3cc4ccccc4[nH]3)cn2)c1,41.5%
14,CS(=O)(=O)c1nc(-c2cccs2)cc(C(F)(F)F)n1,101% (active)
15,C=CCNC(=O)N(Cc1ccccn1)c1ccc(Oc2cccc(F)c2)nc1,39.1%
16,Cc1nc(COc2ccc(C(=O)NCc3ccc(F)cc3)cc2)cs1,-15.9%
17,CN(Cc1nc(-c2cccc(Cl)c2)no1)C1CCCCC1,74.3% (active)
18,CN[C@@H]1C[C@@H](c2ccc(Cl)c(Cl)c2)c2ccccc21,48%
19,COc1cccc(CN(C)Cc2nc(-c3cccs3)no2)c1,54.7% (active)
20,CSc1ccc(NC(=O)c2cn[nH]n2)cc1Cl,95.5% (active)
21,CCCCN(C)C(=O)c1ccc(Nc2nc(C(N)COCc3ccccc3)cs2)nc1 (centres undefined),64.2% (active)
22,COC(=O)C(C)Sc1nc2c(c(=O)n(C)c(=O)n2C)n1CCC(C)C (centres undefined),26.7%
23,CC1SC(=S)NN1c1ccccc1 (centres undefined),92.6% (active)
24,CCc1c(C)nc(-c2ccc(OC)cc2)nc1N1CCNCC1,42.7%
25,Fc1ccc(OCc2nc(CSc3nnnn3C3CC3)cs2)cc1,4.6%
26,Brc1ccc(CSc2nnc(-c3ccc4c(c3)OCO4)o2)cc1,59.2% (active)

row,SMILES,inhibition
1,Clc1ccc(CCCc2nc3ccc(Cl)cc3[nH]2)c(Cl)c1,99.6% (active)
2,Cc1nonc1CN(C)C(=O)c1cc(COc2ccc(F)cc2Cl)on1,89.4% (active)
3,O=C(NC1(c2ccc(Cl)cc2)CCC1)c1cnsn1,60.1% (active)
4,Cc1ccccc1CC1(CO)CCCN(C(=O)CCC(F)(F)F)C1 (centres undefined),29.1%
5,Cc1ccc(NC(=O)C2CC(=O)N(C3CC3)C2)cc1C(F)(F)F (centres undefined),63.6% (active)
6,CC(Sc1n[nH]c(-c2cccs2)n1)c1ccc(F)cc1F (centres undefined),10.1%
7,CCc1cc(=O)[nH]c(-n2nc(C)cc2NC(=O)Cc2ccc(OC)cc2)n1,101% (active)
8,O=C(NCC(F)(F)F)c1cc(-c2ccccc2Cl)n[nH]1,30.1%
9,O=c1[nH]c2cc(Cl)c(Br)cc2o1,81.6% (active)
10,O=C1C2=C(Nc3ccccc3S(=O)(=O)C2c2ccc(Cl)cc2)c2ccccc21 (centres undefined),66.7% (active)
11,O=C(Cc1ccccc1)N1CCC(Cc2ccc(-c3ccccc3)cc2)CC1,72.6% (active)
12,CC(CC(=O)Nc1ccccc1-c1nn[nH]n1)CC(C)(C)C (centres undefined),-15.1%
13,CCN1CCc2c(sc(NC(=O)c3ccco3)c2-c2nc3ccccc3s2)C1,87.1% (active)
14,N#CC1=C2Sc3ccccc3N2C(O)(C(F)(F)F)C(C(=O)C(F)(F)F)=C1 (centres undefined),71.5% (active)
15,CC(c1cccs1)N(C)C(=O)COc1ccc(F)cc1 (centres undefined),59.8% (active)
16,N#Cc1nc(COc2ccc(Cl)cc2)oc1N1CCCC1,92.6% (active)
17,Cc1cc(/C=C/c2ccc3cc(N(C)C)ccc3[n+]2C)c(C)n1-c1ccccc1,48.1%
18,COc1cc(F)ccc1Oc1ccc2c(C3CC3)noc2n1,47.7%
19,N#CC(C(=O)C1c2ccccc2-c2ccccc21)c1nc2ccccc2s1 (centres undefined),33.3%
20,Cc1cccc2sc(NC(=O)C3CC4CCC3C4)nc12 (centres undefined),85.8% (active)
21,O=C(NCC1CCC2(CC1)OCCO2)c1ccc(Cl)cc1F,-19.8%
22,COc1ccc(-c2ccc(=O)n(Cc3ccccc3C)n2)cc1,27.4%
23,CCCCNC(=S)N(C)N=Cc1sccc1C,29%
24,CN(CC(N)=O)S(=O)(=O)c1cc2cc(Cl)ccc2s1,90.5% (active)
25,COCC(=O)Nc1ccc(-c2cc(OC)cc(OC)c2)cc1,88.7% (active)
26,COC(=O)c1ccc(N2CN=C(c3ccc(C)cc3)NC2=S)cc1,87.5% (active)

row,SMILES,inhibition
1,COc1cccc(-c2ccc(NC(=O)C3CCCN(C(=O)c4cnsn4)C3)cc2)c1 (centres undefined),inactive
2,COc1ccc(NC(=O)N(Cc2ccco2)C(C)c2nc3ccccc3c(=O)n2-c2ccccc2)cc1 (centres undefined),-7.33%
3,COc1ccc(NC(=S)Nc2ccc(OC(F)F)cc2)cn1,36.5%
4,Cc1cc2cccc(C(=O)N3CCN4CCN(C)C(=O)C4C3)c2o1 (centres undefined),0.8%
5,c1ccc(CCC2CCN(Cc3nc(COc4ccccc4)no3)CC2)cc1,inactive
6,CCC(Sc1ncnc2c1nnn2-c1ccc(F)cc1)C(=O)OC (centres undefined),42.6%
7,O=C(NCc1ccccn1)Nc1cc(F)c(N2CCCC2)c(F)c1,38.7%
8,CN(Cc1ccc(F)cc1F)C(=O)NCc1ccccc1,93% (active)
9,O=C(NC(=S)NC1C2CC3CC(C2)CC1C3)c1cccs1 (centres undefined),56.9% (active)
10,Cc1nn(-c2ccccc2)c(Cl)c1C(=O)Nc1ccccc1I,28.9%
11,Cc1ccc(-c2noc(CC#N)n2)cc1,77.1% (active)
12,O=C(Nc1ccc(N2CCC(NCCC3=CCCCC3)CC2)cc1)c1ccc2c(c1)OCO2,47%
13,Cc1oc2nc[nH]c(=O)c2c1C(=O)Nc1ccc(C(C)(C)C)cc1,39.2%
14,CCCS(=O)(=O)N1CC=C(c2c[nH]c3cc(F)ccc23)CC1,88.2% (active)
15,Cc1cc(C)n(-c2cccc(CN(C)Cc3nc(-c4ccc5c(c4)OCO5)no3)c2)n1,45.7%
16,Nc1nnc(SCc2ccc(Br)cc2F)s1,28.8%
17,COc1ccc(Cl)cc1NCC(=O)N1CCc2sccc2C1,83.7% (active)
18,CCNC(=O)NC(=O)CSc1nnc(Nc2ccc(CC)cc2)s1,66.4% (active)
19,CCc1ccc(C2=CC(c3ccc(Br)cc3)n3nnnc3N2)cc1 (centres undefined),76.2% (active)
20,CCCc1cc(=O)[nH]c(-n2nc(C)cc2NC(=O)c2cc(C(F)(F)F)cc(C(F)(F)F)c2)n1,13.6%
21,NC(=O)c1c(NC(=O)C2CCCCC2)sc2c1CCCC2,-14.9%
22,O=C(Cc1c(F)cccc1Cl)Nc1nc2c(s1)CCCC2,95.5% (active)
23,CCN(CC(=O)Nc1c(Cl)cccc1Cl)C(=O)CCn1c(=O)oc2cc(Cl)ccc21,-5.97%
24,CN(c1cccc(O)c1)S(=O)(=O)c1ccc2c(c1)OCCCO2,52.4% (active)
25,O=C(Nc1ncc(SCCN2CCCC2)s1)[C@]1(c2ccc(S(=O)(=O)C3CC3)cc2)C[C@H]1C1CCCCC1,17.1%
26,COc1ccc(-c2coc3cc(O)cc(O)c3c2=O)cc1,88.5% (active)

row,SMILES,inhibition
1,CC(C)(C)c1ccc(-c2nnc(SCC(N)=O)o2)cc1,98.8% (active)
2,CCCCC1CCC(C(=O)Nc2noc3ncccc23)CC1 (centres undefined),99.3% (active)
3,O=C(CCl)Nc1cc2c(cc1Br)OCCO2,94.1% (active)
4,O=C(O)c1cccc2cccc(-c3cccc4cccc(C(=O)O)c34)c12,37%
5,COc1ccc(N2C(=O)C3N=NN(Cc4ccccc4C)C3C2=O)cc1Cl (centres undefined),-10.3%
6,S=P(NN=C1CCSC1)(c1ccccc1)c1ccccc1,62.1% (active)
7,c1nc(NC23CC4CC(CC(C4)C2)C3)c2ccsc2n1,-13.2%
8,Cc1cnc(C(=O)NCc2ccc3c(c2)OCO3)cn1,63.5% (active)
9,COc1ccc(-n2nc([N+](=O)[O-])c(=NCCC3=CCCCC3)n2O)cc1,95.6% (active)
10,Cc1cc(=O)[nH]c(-n2nc(C3CC3)cc2NC(=O)COc2ccc(Cl)cc2Cl)n1,100% (active)
11,CC(C)c1ncc(CN2CCCC(CCc3cccc(C(F)(F)F)c3)C2)cn1 (centres undefined),93.2% (active)
12,Cc1cccc(NC(=O)C2CCN(c3c(F)cc(C#N)cc3F)CC2)n1,72.7% (active)
13,Cc1ccc(-n2cc(-c3ccccc3)c3c(NCCCO)ncnc32)cc1Cl,inactive
14,Cc1ccc(NC(=O)N(C)Cc2cccc(F)c2)c(Cl)c1,9.23%
15,O=C(O)/C=C/C=C/c1ccccc1,38.2%
16,O=c1[nH]c2ccccc2c(O)c1Sc1ccccc1,82.5% (active)
17,O=C1NC(=O)C(=Cc2cccs2)S1,42.2%
18,S=c1[nH]nc(-c2ccc(Cl)cc2)o1,41.4%
19,Cc1cc(CNC(=O)CS(=O)(=O)Cc2cccc(Cl)c2)ccc1F,15.5%
20,CCCCN(C)C(=O)c1cc(-c2ccc(C)s2)[nH]n1,25.6%
21,Nc1ccc2c(c1)-c1ccccc1C2,-7.01%
22,O=C(c1cccc(OC(F)F)c1)N1CCN(Cc2ccc(-c3noc(-c4ccco4)n3)cc2)CC1,91.3% (active)
23,CCC/C=C/c1ccc(NC(C)=O)nc1,92.5% (active)
24,CCCc1cc(=O)[nH]c(-n2nc(C)cc2NC(=O)c2ccc(OC)cc2)n1,-40.9%
25,Cc1cc(=O)[nH]c(-n2nc(-c3cccs3)cc2N)n1,-45.8%
26,COc1ccc(F)cc1CN1CCN(c2ncnc3sc4c(c23)CCCC4)CC1,60% (active)

# From PubChem BioAssay AID1259343 (VanderVen Lab, College of Veterinary Medicine, Cornell …, 2017)
